Measured values as given in PubChem BioAssay (NCATS).
Records with an inconclusive call do not appear. A call without a number means that no potency is given here. Activity calls are given as the source filed them. The call rests on the fitted dose curve; in most records, active means well fitted inhibition curve with a large enough effect; inconclusive means small, poorly fitted or top-dose-only effect; inactive means flat fitted curve, though single readings scatter.

Legend:
Experiment in all cases: qHTS profiling for inhibitors of Plasmodium falciparum proliferation (AID 504749); further: nearly all actives have a fitted effect of over 60% in size
Details in all cases: P. falciparum in erythrocytes, SYBR Green DNA, 72 h; series mostly up to 28.7 µM
CP291 = tested on: CP291
In short: (§1)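 Each compound contacts P. falciparum-infected red blood cells for 72 h at 37 C; lysis buffer (Tris, EDTA, saponin, Triton X, SYBR Green I) is added and fluorescence measured next morning; values normalized to controls.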

CP297 = tested on: CP297
In short: as §1

CP305 = tested on: CP305
In short: as §1

CP315 = tested on: CP315
In short: as §1

CP325 = tested on: CP325
In short: as §1

CP329 = tested on: CP329
In short: as §1

CP335 = tested on: CP335
In short: as §1

DFO2036 = tested on: DFO2036
In short: as §1

DIV14 = tested on: DIV14
In short: as §1

DIV17 = tested on: DIV17
In short: as §1

DIV30 = tested on: DIV30
In short: as §1

Dd2 = tested on: Dd2
In short: as §1

ECU = tested on: ECU
In short: as §1

FAB9 = tested on: FAB9
In short: as §1

GB4 = tested on: GB4
In short: as §1

HB3 = tested on: HB3
In short: as §1

ICS = tested on: ICS
In short: as §1

JCK = tested on: JCK
In short: as §1

N140 = tested on: N140
In short: as §1

P93_24 = tested on: P93_24
In short: as §1
Potency means the concentration at half of the fitted maximal effect.

| Structure (SMILES) | Potency (CP291) | Potency (CP297) | Potency (CP305) | Potency (CP315) | Potency (CP325) | Potency (CP329) | Potency (CP335) | Potency (DFO2036) | Potency (DIV14) | Potency (DIV17) | Potency (DIV30) | Potency (Dd2) | Potency (ECU) | Potency (FAB9) | Potency (GB4) | Potency (HB3) | Potency (ICS) | Potency (JCK) | Potency (N140) | Potency (P93_24) |
| --- | --- | --- | --- | --- | --- | --- | --- | --- | --- | --- | --- | --- | --- | --- | --- | --- | --- | --- | --- | --- |
| CC(C)NCC(O)c1ccc(NS(C)(=O)=O)cc1 (configuration not stated) | inactive | inactive | inactive | inactive | inactive | inactive | inactive | inactive | inactive | inactive | inactive | inactive | inactive | inactive | inactive | inactive | inactive | inactive | inactive | inactive |
| O=S(=O)(O)CCS | inactive | inactive | inactive | inactive | inactive | inactive | inactive | inactive | inactive | inactive | inactive | inactive | inactive | inactive | inactive | inactive | inactive | inactive | inactive | inactive |
| Nc1[nH]c(=O)ncc1F | inactive | inactive | inactive | inactive | inactive | inactive | inactive | inactive | inactive | inactive | inactive | inactive | inactive | inactive | inactive | inactive | inactive | inactive | inactive | inactive |
| N=C(N)c1ccc(OCCCCCOc2ccc(C(=N)N)cc2)cc1 | 1200 nM (active) | 601 nM (active) | 536 nM (active) | 1350 nM (active) | 1070 nM (active) | 849 nM (active) | 1350 nM (active) | 1000 nM (active) | 269 nM (active) | 426 nM (active) | 1690 nM (active) | 501 nM (active) | 2000 nM (active) | 794 nM (active) | 338 nM (active) | 1260 nM (active) | 1000 nM (active) | 2510 nM (active) | 1000 nM (active) | 631 nM (active) |
| CC1=NN(c2ccccc2)C(=O)C1 | inactive | inactive | inactive | inactive | inactive | inactive | inactive | inactive | inactive | inactive | inactive | inactive | inactive | inactive | inactive | inactive |  | inactive | inactive | inactive |
| COc1ccc(C(=O)CC(=O)c2ccc(C(C)(C)C)cc2)cc1 | inactive | inactive | inactive | inactive | inactive | inactive | inactive | inactive | inactive | inactive | inactive |  | inactive | inactive | inactive |  |  | inactive | inactive | inactive |
| CN1CCN(c2c(F)cc3c(=O)c(C(=O)O)cn(CCF)c3c2F)CC1 | inactive | inactive | inactive | inactive | inactive | inactive | inactive | inactive |  | inactive | inactive | inactive | inactive | inactive | inactive | inactive | inactive | inactive | inactive | inactive |
| CN(CCOc1ccc(CC2SC(=O)NC2=O)cc1)c1ccccn1 (configuration not stated) | inactive | inactive | inactive | inactive | inactive | inactive | inactive | inactive | inactive | inactive | inactive | inactive | inactive | inactive | inactive | inactive | inactive | inactive | inactive | inactive |
| CC[C@H](C)C(=O)O[C@H]1C[C@@H](C)C=C2C=C[C@H](C)[C@H](CC[C@@H]3C[C@@H](O)CC(=O)O3)[C@H]21 | inactive | inactive | inactive | inactive | inactive | inactive |  | inactive | inactive |  | inactive | inactive | inactive | inactive | inactive | inactive | inactive | inactive | inactive | inactive |
| CCOC(=O)c1ccc(OC(=O)CCCCCN=C(N)N)cc1 | inactive | inactive | inactive | inactive | inactive | inactive |  | inactive |  | 4550 nM (active) | inactive | inactive |  | inactive |  | 4470 nM (active) | 2000 nM (active) | inactive |  |  |
| CC(C)Cn1cnc2c(N)nc3ccccc3c21 | inactive | inactive | inactive | inactive | inactive | inactive | inactive | inactive | inactive | inactive | inactive | inactive | inactive | inactive | inactive |  | inactive | inactive | inactive | inactive |
| CCOC(=O)[C@H](CCc1ccccc1)N[C@H]1CS[C@H](c2cccs2)CN(CC(=O)O)C1=O | inactive | inactive | inactive | inactive | inactive | inactive | inactive | inactive |  | inactive | inactive | inactive |  | inactive |  | inactive |  | inactive |  |  |
| CC(C)(C#N)c1cc(Cn2cncn2)cc(C(C)(C)C#N)c1 | inactive | inactive | inactive | inactive | inactive | inactive |  | inactive | inactive | inactive | inactive | inactive | inactive | inactive | inactive | inactive | inactive | inactive | inactive | inactive |
| CNS(=O)(=O)Cc1ccc2[nH]cc(CCN(C)C)c2c1 | inactive | inactive | inactive | inactive | inactive | inactive |  | inactive | inactive | inactive | inactive | inactive | inactive | inactive | inactive | inactive | inactive | inactive | inactive | inactive |
| Cc1nnc(NS(=O)(=O)c2ccc(N)cc2)s1 | inactive | inactive | inactive | inactive | inactive | inactive | inactive | inactive | inactive | inactive | inactive | inactive | inactive | inactive | inactive | inactive | inactive | inactive | inactive | inactive |
| CC[C@H](NC(C)C)[C@H](O)c1ccc(O)c2[nH]c(=O)ccc12 | inactive | inactive | inactive | inactive | inactive | inactive | inactive | inactive | inactive | inactive |  | inactive | inactive | inactive | inactive | inactive | inactive | inactive | inactive | inactive |
| O=P(O)(O)C(O)(Cc1cccnc1)P(=O)(O)O | inactive | inactive | inactive | inactive | inactive | inactive | inactive | inactive | inactive | inactive |  | inactive | inactive | inactive | inactive | inactive | inactive | inactive | inactive | inactive |
| Cn1nnc2c(C(N)=O)ncn2c1=O | inactive | inactive | inactive | inactive | inactive | inactive | inactive | inactive |  | inactive | inactive | inactive | inactive | inactive | inactive | inactive | inactive | inactive | inactive | inactive |
| CC1=CC(=O)c2ccccc2C1=O | inactive | inactive | inactive | inactive | inactive | inactive | inactive | inactive |  |  | inactive | inactive | inactive | inactive |  | inactive |  | inactive | inactive | inactive |
| CC(C)OC(=O)C(C(=O)OC(C)C)=C1SC=CS1 | inactive | inactive | inactive | inactive | inactive | inactive |  | inactive |  | inactive |  | inactive | inactive | inactive | inactive | inactive | inactive | inactive | inactive | inactive |
| C#CCN[C@@H]1CCc2ccccc21 | inactive | inactive | inactive | inactive | inactive | inactive | inactive | inactive | inactive | inactive | inactive | inactive | inactive | inactive | inactive | inactive | inactive | inactive | inactive | inactive |
| CC(=O)Oc1ccccc1C(=O)Nc1ncc([N+](=O)[O-])s1 | inactive | inactive | inactive | inactive | inactive | inactive |  | inactive | 13500 nM (active) | 12000 nM (active) | inactive |  | inactive | inactive |  |  | 11200 nM (active) | inactive | inactive | inactive |
| OC(Cn1cncn1)(Cn1cncn1)c1ccc(F)cc1F | inactive | inactive | inactive | inactive | inactive | inactive | inactive | inactive |  | inactive | inactive | inactive | inactive | inactive | inactive | inactive | inactive | inactive | inactive | inactive |
| COc1ccc(-c2ccc3cc(C(=O)O)ccc3c2)cc1C12CC3CC(CC(C3)C1)C2 | inactive | inactive | inactive | inactive | inactive | inactive | inactive | inactive | inactive | inactive | inactive | inactive | inactive | inactive | inactive | inactive |  | inactive | inactive | inactive |
| CN(C)CCc1c[nH]c2ccc(CS(=O)(=O)N3CCCC3)cc12 | inactive | inactive | inactive | inactive | inactive | inactive |  | inactive | inactive | inactive | inactive | inactive | inactive | inactive | inactive | inactive | inactive | inactive | inactive | inactive |
| CNNCc1ccc(C(=O)NC(C)C)cc1 | inactive | inactive | inactive | inactive | inactive | inactive | inactive | inactive |  |  | inactive | inactive | inactive | inactive | inactive | inactive |  | inactive | inactive | inactive |
| CCOCC(O)COc1ccc(NC(=O)CC[S+](C)C)cc1 (configuration not stated) | inactive | inactive | inactive | inactive | inactive | inactive | inactive | inactive | inactive | inactive | inactive | inactive | inactive | inactive | inactive | inactive |  | inactive | inactive | inactive |
| CCC(C)(C)c1ccc(CC(C)CN2C[C@@H](C)O[C@@H](C)C2)cc1 (some centres not stated) | inactive | inactive | inactive | inactive | inactive | inactive | inactive | inactive |  | inactive | inactive |  | inactive | inactive | inactive |  |  | inactive | inactive | inactive |
| S=P(N1CC1)(N1CC1)N1CC1 | inactive | inactive | inactive | inactive | inactive | inactive | inactive | inactive | inactive | inactive |  | inactive | inactive | inactive | inactive | inactive | inactive | inactive | inactive | inactive |
